# Assay results taken from PubChem BioAssay (Tox21).
# Inconclusive results are not listed. Where a call stands in place of a potency, no number is given. Calls of active or inactive are those of the source. Calls follow the shape of the dose curve; as a rule, active = well fitted cell-killing curve with a large enough effect in the repeat runs; inconclusive = weak or mixed curves, or effect the other way; inactive = flat fitted curve, though single readings scatter.
# Experiment: qHTS assay to identify small molecule antagonists of the androgen receptor (AR) signaling pathway using the MDA cell line - cell viability counter screen (AID 743041; also: nearly all actives have a fitted effect of over 45% in size)
# Conditions: MDA-kb2 viability, CellTiter-Fluor, 16 h, cells co-treated with R1881 androgen agonist; series mostly up to 70.3 µM
# Excerpt: National Center for Advancing Translational Sciences [NCATS]
# NIH Chemical Genomics Center [NCGC]
# U.S. Environmental Protection Agency [EPA]
# National Institutes of Environmental Health Sciences [NIEHS]
# National Toxicology Program [NTP]
# U.S. Food and Drug Administration [FDA]
# Androgen receptor (AR), a nuclear hormone receptor, plays a critical role in AR-dependent prostate cancer and other androgen related diseases. Endocrine disrupting chemicals (EDCs) and their interactions with steroid hormone receptors like AR may cause disruption of normal endocrine function as well as interfere with metabolic homeostasis, reproduction, developmental and behavioral functions. To identify the compounds that inhibit AR signaling, MDA-kb2 AR-luc cell line (from ATCC, deposited by Wilson et al.) was used to screen the Tox21 10K compound library. MDA-kb2 AR-luc cell line is human breast carcinoma cell line that was stably transfected with a luciferase reporter gene under control of the MMTV promoter containing response elements for both androgen receptor (AR) and glucocorticoid receptor (GR). The cytotoxicity of the Tox21 compound library against the MDA-kb2 AR-luc cell line was tested in parallel by measuring the cell viability using CellTiter-Fluor assay (Promega, Madison, WI) in the same wells.
# Tox21 Assay Protocol Summary:
# MDA-kb2 AR-luc cells were dispensed at 3,000 cells/4 uL/well of culture medium into white wall/solid-bottom 1536-well plates using a Multidrop Combi (ThermoFisher Scientific, Waltham, MA) dispenser. After the assay plates were incubated at a 37C and 0% CO2 for 5 hr, 23 nL of compounds dissolved in DMSO, positive controls or DMSO only was transferred to the assay plate by a Pintool station (Kalypsys, San Diego, CA), followed by addition of 1 uL of agonist (R1881) in culture medium using a Bioraptr Flying Reagent Dispenser (FRD) workstation (Beckman Coulter, Indianapolis, IN, USA). The plates were incubated at a 37C and 0% CO2 for 16 h. After 15.5 h incubation, 1uL of CellTiter-Fluor reagent (Promega) was added using a Bioraptr FRD to each plate for measuring cytotoxicity. The fluorescence intensity was quantified on a ViewLux plate reader (PerkinElmer, Shelton, CT) following 30 min incubation at 37C and 0% CO2.
# Potency is read from the fitted curve at half-maximal effect.
row,SMILES,Potency
1,Cc1cc(CC(=O)O)c(C)n1-c1ccc(Cl)cc1,inactive
2,Cc1ccc2c(ccc3ccccc32)c1,inactive
3,CCN(CC)CCNC(C(=O)OCCC(C)C)c1ccccc1 (stereo not given),inactive
4,N#CCCNCCC#N,inactive
5,CC(C)(C)c1cc(O)c(C(C)(C)C)cc1O,inactive
6,CCCCOC(=O)/C=C\C(=O)OCCCC,inactive
7,CCOc1nc2cccc(C(=O)O)c2n1Cc1ccc(-c2ccccc2-c2nn[nH]n2)cc1,inactive
8,Cc1occc1S,inactive
9,CCCCCCCCN(C)C,inactive
10,CC(=O)O[C@@H]1C(=O)O[C@@H]2[C@H]1OC(=O)[C@@H]2OC(C)=O,inactive
11,Oc1ccc(Cc2ccccc2)cc1,inactive
12,COC(=O)CSc1cc(N=c2sc(=O)n3n2CCCC3)c(F)cc1Cl,inactive
13,CN1CCC(=C2c3ccccc3CCc3sccc32)CC1,inactive
14,CCCCCOC(=O)COc1cc(N2C(=O)C3=C(CCCC3)C2=O)c(F)cc1Cl,inactive
15,CC(=O)OCCc1ccccc1,inactive
16,C1CCC2OC2C1 (stereo not given),inactive
17,Cn1c(N)nc2nc[nH]c2c1=O,inactive
18,SC1CCCC1,inactive
19,CCCCCCCCCCCCCCCCCBr,inactive
20,O=C=NC1CCC(CC2CCC(N=C=O)CC2)CC1 (stereo not given),6.86 µM (active)

row,SMILES,Potency
1,CC(=O)[C@@]1(O)CC[C@H]2[C@@H]3C[C@H](C)C4=CC(=O)CC[C@]4(C)[C@H]3CC[C@@]21C,inactive
2,CCOc1ccc2[nH]cc(C(=O)NCc3ccccc3)c(=O)c2n1,inactive
3,Cc1ccc(C(=O)C(C)CN2CCCCC2)cc1 (stereo not given),inactive
4,CCc1nn(C2CCCCC2)c2cc(C3(C#N)CCC(C(=O)O)CC3)ccc12 (stereo not given),inactive
5,COC(=O)C(C)=O,inactive
6,CCCCOCCOCCOCCOCCO,inactive
7,NCCCN(CCO)CCO,inactive
8,CC(C(=O)O)c1ccc(C(=O)c2ccccc2)s1 (stereo not given),inactive
9,O=S(=O)(O)c1ccc(O)c2ncccc12,inactive
10,COc1cc(C(C)(C)C)c(O)c(C(C)(C)C)c1,inactive
11,CC[C@H](C)[C@@H](C(=O)O)n1sc2ccccc2c1=O,inactive
12,OCCC1CCCCN1 (stereo not given),inactive
13,CCCCCCCCCC(=O)OCC,inactive
14,CCCCC(CC)(CO)CO,inactive
15,O=C(C(=O)c1ccc(Br)cc1)c1ccc(Br)cc1,inactive
16,CC1(C)[C@H]2CC[C@]1(C)[C@H](O)C2,inactive
17,C[C@@H](C1=C(CCN(C)C)Cc2ccccc21)c1ccccn1,inactive
18,Oc1ccc(Sc2ccc(O)cc2)cc1,inactive
19,CC(=O)NCCCS(=O)(=O)O,inactive
20,CCN(CC)CCOC(=O)C1(c2ccccc2)CCCC1,inactive
